# The list is not random: actives were taken first. Their share in the collection is about 2.2%.
# TDP43 rescue = inhibitors of TDP-43 toxicity in yeast; 1.8% of 410,000 active; Potency, µM (doses to about 46.1 µM), for inactives: at the highest dose growth rescue (activation), actives largely listed as activators; TDP-43 expressing yeast growth rescue, BacTiter-Glo, 24 h; also: % of control where 0% means no effect; nearly all actives have a fitted effect of over 50% in size
#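 Luminescence from BacTiter-Glo reports growth of TDP-43-expressing yeast after 24 hr at 30 deg C with compound. Cells were raffinose-pregrown to mid-log, then seeded in galactose medium at OD600=0.02.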
# Mito fusion act = mitochondrial division inhibition or fusion activation. S. cerevisiae fusion-defective mutant growth rescue, CellTiterGlo 48 h. Potency, µM (doses to about 46.1 µM), for inactives: top-dose growth rescue (activation), actives largely listed as activators. 0.23% of 320,000 active. AID 485298; also: % of control where 0% means no effect; nearly all actives have a fitted effect of over 45% in size
#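 Growth-rescue viability read-out: after 48 h at the non-permissive 37C in glycerol/ethanol YPEG, yeast mitochondrial fusion mutants are measured by CellTiterGlo luminescence; compounds (23 nl pinned per well) restoring growth score as division inhibitors or fusion activators.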
# aSyn yeast inh = alpha-synuclein toxicity inhibition in yeast; 0.14% of 370,000 active; Yeast expressing alpha-synuclein, growth rescue, BacTiter-Glo, 24 h; Potency, µM (doses to about 46.1 µM), inactives show at the highest dose growth rescue (activation), most hits filed as activators; also: % of control where 0% means no effect; nearly all actives have a fitted effect of over 65% in size
#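 Readout is rescue of growth in alpha-synuclein-expressing yeast, so inhibitors of toxicity appear as activators. Growth after 24 hr at 30 deg C in galactose medium is quantified by luminescence.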
# FUS yeast rescue = suppressors of FUS proteinopathy in yeast | S. cerevisiae FUS-expressing, growth rescue, OD600, 24 h | Potency, µM (doses to about 76.6 µM), hits mostly activators | 0.24% of 390,000 active | AID 1347120;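 also: plate controls were DMSO vehicle for no effect and reference control for full effect; nearly all actives have a fitted effect of over 55% in size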
#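 Restored growth of FUS-toxic S. cerevisiae, read as 600 nm absorbance after 24 h at 30C in galactose medium (starting OD 0.005). Controls CP55940 and DMSO.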
# Abeta yeast res = compounds reversing amyloid beta toxicity in yeast | 0.063% of 410,000 active | yeast expressing A-beta42, growth rescue, OD600, 48 h; response scale: 0% DMSO, 100% iron-clioquinol control | Potency, µM (series often up to 46.1 µM), actives largely listed as activators; also: nearly all actives have a fitted effect of over 55% in size
#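 Growth rescue measured by 600 nm absorbance after 48 h yeast culture at 30 C with compound. Values normalized between DMSO and an equimolar ferric chloride plus clioquinol control.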
# * hit, by the source's call; i = inactive; ? = inconclusive; / = not tested or not shown. Calls follow the shape of the dose curve; as a rule, active = well fitted curve in the direction sought with a large enough effect; inconclusive = small, poorly fitted or top-dose-only effect, or another doubt; inactive = no such curve, though single readings can be large; an effect the other way counts as inactive or inconclusive. Potency is read from the fitted curve at half-maximal effect.
SMILES,TDP43 rescue,Mito fusion act,aSyn yeast inh,FUS yeast rescue,Abeta yeast res
CCCOC(=O)c1ccc(NC(=O)c2ccc(Br)o2)cc1,16%,22µM*,-1%,i,i
O[C@H](COc1ccc(OC(F)(F)F)cc1)CN1CCC(C(O)(c2ccccc2)c2ccccc2)CC1,/,/,/,i,/
Cc1ccc(C(=O)OCc2cc(=O)n3ccsc3n2)s1,28%,/,3%,i,i
CC(C)C[C@H]1CNC(=S)N1C[C@H]1CCCN1C[C@H](Cc1ccccc1)N1C[C@H](CC(C)C)N(CCc2ccccc2)C1=S,?,/,-46%,25µM*,?
O=C(Nc1ccccc1)OCCN1C(=O)CCC12CCC(c1ccccc1)CC2 (stereo not drawn),/,/,/,i,/
CN(CCCOC(=O)CC1C=CCC1)C1CN(Cc2cn(Cc3ccccc3Cl)nn2)S(=O)(=O)C1 (stereo not drawn),/,/,/,i,/
O=C(O)/C=C/c1cnn(-c2ccccc2)c1,35µM*,-1%,0%,i,i
O=C(O)Cn1c(-c2cccs2)cc2cc(Cl)ccc21,18µM*,/,/,i,i
C=CCn1c2ccccc2c(=O)c2cc(C#Cc3ccsc3)ccc21,/,5%,/,/,/
CC(=O)Nc1nnc(-c2ccc3c(c2)CCCC3)o1,32µM*,-14%,-10%,i,i
COc1ccc(S(=O)Cc2ccc(C(=O)N3CCN(c4cccc(C)c4C)CC3)o2)cc1 (stereo not drawn),20µM*,3%,5%,i,i
Cc1nc(Nc2ccc(Cl)cc2)cc(-c2ccccc2)n1,?,/,/,i,i
Cc1cc(C)cc(OCC(=O)NNC(=O)c2cc(C)[nH]n2)c1,-23%,0%,1%,i,i
O=C(Nc1ccccc1)c1ccc(Br)o1,?,-6%,3%,i,i
COc1ccc(-c2cc(C(=O)NN=C/C(C)=C/c3ccccc3)[nH]n2)cc1,/,/,/,i,/
Cc1ccc(C)c(NC(=S)NNc2ccc(F)cc2F)c1,13µM*,-18%,-3%,?,?
COc1cccc(C(C)(O)c2nc(-c3ccccc3C)cs2)c1 (stereo not drawn),15%,/,2%,i,i
CC1=CC2=NC(=O)/C(=C\c3cccn3CCOc3ccccc3C)C(=N)N2O1,20µM*,-11%,12%,?,?
Oc1ccccc1/C=N/Nc1nccnc1Cl,?,-4%,14µM*,i,?
Cc1[nH]c2c(Br)cccc2c1[C@H]1[C@@H](CC#N)C1(C)C,22µM*,21%,-21%,i,i
CCOc1ccc(CNC(=O)Cn2ccc3cc(S(=O)(=O)N4CCCCC4)ccc32)cc1,19%,/,/,16µM*,i
CCCC1CCC2(CCCN2CCOC(=O)Nc2ccc(Br)cc2)CC1 (stereo not drawn),/,/,/,i,/
CN1CC=C(c2ccccc2)N(c2ccc(Br)cc2)C1=O,/,/,/,i,/
Cc1cc2c(cc1C)-c1nnnn1C(N1CCC(Cc3ccccc3)CC1)C(=O)N2 (stereo not drawn),25µM*,/,0%,i,i
O=C(C1CCCN(c2ncnc3c2nc2n3CCCCC2)C1)N1CCN(c2cccc(Cl)c2)CC1 (stereo not drawn),20µM*,8.9µM*,5%,?,/
SMILES,TDP43 rescue,Mito fusion act,aSyn yeast inh,FUS yeast rescue,Abeta yeast res
Clc1ccccc1COc1ccccc1-c1nnco1,3.2µM*,3%,15%,i,i
C=CCn1c(COc2ccc(C)cc2)nnc1SCC(=O)Nc1ccc(Oc2ccccc2)cc1,/,/,/,i,/
Cc1ccc(C)c(Nc2cc(C)nc(-c3ccccc3O)n2)c1,14µM*,?,-17%,i,i
Cc1cc(OC(C)C(=O)NCc2ccccn2)c2c(C)c(C)c(=O)oc2c1 (stereo not drawn),18%,0%,1%,i,i
Cc1nc(Cl)sc1C(=O)Nc1ccc(C(C)(C)C)cc1,11µM*,-5%,-12%,i,i
COCc1nc2sc3c(c2c(=O)[nH]1)CCCC3,9%,22µM*,-20%,/,i
Nc1nonc1-n1nnc(C(=O)N/N=C/c2ccc(O)cc2)c1COc1ccc(F)cc1,-29%,9%,-18%,i,i
CCOC(=O)c1cc(OCc2csc(-c3ccccc3)n2)cc(C(=O)OCC)c1,/,/,11%,/,/

# Source: PubChem (National Center for Advancing Translational Sciences (NCATS))
